Assay outcomes deposited in PubChem by National Center for Advancing Translational Sciences (NCATS).
IL1B secr inh: inhibitors of inflammasome signaling (IL-1 beta secretion); 360,000 tested, 4.7% active; THP-1 LPS/ATP IL-1B secretion, AlphaLISA, 16 h; stronger effect = lower value; activity change, % at 57.5 µM; in the data active = activity change below about -50%; inconclusive = mostly about -30% to -49%
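THP-1 cells pretreated 1 hr with compounds (up to 57.5 uM final), then stimulated with LPS (250 ng/mL final) plus ATP (1.25 mM final); secreted IL-1B measured by AlphaLISA after 16 hr, decreased signal indicating inhibition.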
DT40 TDP1 CPT: DT40-hTDP1 cell growth loss with CPT; chicken DT40 Tdp1-/-;hTDP1 cells + 20 nM CPT, ATP luminescence, 48 h; Potency, µM (doses to about 46.2 µM), for inactives: at the highest dose activity change, negative = growth inhibition, hits mostly inhibitors; 420,000 tested, 12% active; AID 686979; note: potency is the fitted concentration of half-maximal effect; nearly all actives have a fitted effect of over 55% in size
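Cell growth measured by CellTiter-Glo luminescence after a minimum 48 h, 37 C compound exposure with 20 nM CPT in Tdp1-knockout DT40 cells stably expressing hTDP1, seeded 400/well; qHTS titration format.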
HT1080-NT tox: kills 2HG-producing HT-1080-NT fibrosarcoma cells | AID 686970 | Potency, µM (titrated, usually from 46.1 µM), inactives show at the top dose activity, negative = less viability, actives largely listed as cytotoxic | HT-1080-NT fibrosarcoma viability, CellTiter-Glo ATP luminescence, 48 h | 360,000 tested, 1.6% active;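 note: NT is the 2HG producing partner of a matched IDH1 knockdown line; potency is the fitted concentration of half-maximal effect; 0% = DMSO-treated cells and -100% = media-only wells without cells; nearly all actives have a fitted effect of over 55% in size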
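HT-1080-NT; 750 cells/well; 5% FBS RPMI; 48 h compound, 37 degrees C; CellTiter-Glo luminescence; curve fitting and curve-class assignment.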
TDP1 cell noCPT: qHTS for Inhibitors of human tyrosyl-DNA phosphodiesterase 1 (TDP1): qHTS in cells in absence of CPT; DT40 Tdp1-/- hTDP1 cells, no CPT, ATP luminescence, 48 h; AID 686978, 2013; 420,000 tested, 15% active; Potency, µM (highest dose often 46.2 µM), without a hit: at the top dose activity change, negative = growth inhibition, usual class: inhibitors; note: potency is the fitted concentration of half-maximal effect; nearly all actives have a fitted effect of over 55% in size
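Growth kinetics read by CellTiter-Glo luminescence after ≥48 hr at 37 °C. Cells: DT40 Tdp1-/- stably carrying human TDP1, 400 per well, compound exposure in the absence of CPT (DMSO vehicle).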
HT1080 IDH1KD tx: kills HT-1080 cells with IDH1 knockdown | HT-1080 IDH1 knockdown viability, ATP luminescence, 48 h | Potency, µM (top dose mostly 46.1 µM), without a hit: top-dose activity, negative = toxicity, actives largely listed as cytotoxic | 360,000 tested, 2% active | AID 686971;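 note: potency is the fitted concentration of half-maximal effect; 0% = DMSO wells and -100% = cell-free medium wells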
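HT-1080-IDH1KD cells (IDH1 knocked down), 750/well in RPMI with 5% FBS, treated with compound 48 h at 37 degrees C. Viability by CellTiter-Glo luminescence, normalised to DMSO and no-cell wells; concentration-response curves classed.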
Starred values were filed as active, the others as inactive; [ ] = another dose, or the depositor's remark. Compounds with a hit are over-represented: about 19% of the library has one in this group of screens. Unless noted, calls come from the whole dose curve; as a rule, active = well fitted curve in the direction sought with a large enough effect; inconclusive = small, poorly fitted or top-dose-only effect, or another doubt; inactive = no such curve, though single readings can be large; an effect the other way counts as inactive or inconclusive. Unless noted, % is set by controls: 0 for no effect and ±100 for the full control effect.

What do the screens show for `CC(=O)Nc1ccc(Sc2ncccc2C(=O)Nc2ccc(F)cc2)cn1`?
IL1B secr inh: 61; DT40 TDP1 CPT: 9.2µM*; HT1080-NT tox: inconclusive; TDP1 cell noCPT: 7.3µM*; HT1080 IDH1KD tx: inconclusive

Results for Cc1ccc(C)c(NC(=O)CSc2ncc3c(n2)-c2ccccc2N(Cc2ccccc2C)S3(=O)=O)c1 ?
DT40 TDP1 CPT: -26%; TDP1 cell noCPT: inconclusive

Results for COc1ccc(C2CC(c3ccccc3OC(C)=O)=NN2C(=O)/C=C/c2ccccc2)cc1 (stereo not given) ?
IL1B secr inh: -22; DT40 TDP1 CPT: 21µM*; HT1080-NT tox: -1%; TDP1 cell noCPT: 16µM*; HT1080 IDH1KD tx: -23%

How did CCOC(=O)CNC(=O)CNC(=O)c1ccc(OC(C)C)cc1 do in these assays?
IL1B secr inh: 1; DT40 TDP1 CPT: 0%; HT1080-NT tox: -3%; TDP1 cell noCPT: -2%; HT1080 IDH1KD tx: 0%

How did COc1ccc(-c2nc3cnc(N4CCOCC4)nc3n(Cc3cccs3)c2=O)cc1 do in these assays?
DT40 TDP1 CPT: -23%; TDP1 cell noCPT: -2%

How did O=c1c2c(n3nnnc3n1-c1ccccc1)-c1ccccc1CC21CCCC1 do in these assays?
IL1B secr inh: 21; DT40 TDP1 CPT: 2.3µM*; HT1080-NT tox: -2%; TDP1 cell noCPT: inconclusive; HT1080 IDH1KD tx: -8%

Results for COc1ccc(-c2nnn(CC(=O)N(CC(=O)NC3CCCC3)c3ccccc3)n2)cc1OC ?
IL1B secr inh: -2; DT40 TDP1 CPT: inconclusive; HT1080-NT tox: 2%; TDP1 cell noCPT: 15µM*; HT1080 IDH1KD tx: 8%

How did Cc1cccc(N2CCN(c3ccc(N4C(=O)CCCC4=O)cc3[N+](=O)[O-])CC2C)c1 (stereo not given) do in these assays?
IL1B secr inh: -3; DT40 TDP1 CPT: inconclusive; HT1080-NT tox: -1%; TDP1 cell noCPT: inconclusive; HT1080 IDH1KD tx: 2%

How did CCCCOc1ccc(C(=O)N2CCN(CC(=O)Nc3ccc(C)cc3)CC2)cc1OC do in these assays?
IL1B secr inh: 1; DT40 TDP1 CPT: inconclusive; HT1080-NT tox: inconclusive; TDP1 cell noCPT: inconclusive; HT1080 IDH1KD tx: -16%

What do the screens show for `COc1cc2ccccc2cc1C(=O)N(CCN(C)C)c1nc2c(C)cccc2s1`?
IL1B secr inh: -61*; DT40 TDP1 CPT: 16µM*; HT1080-NT tox: inconclusive; TDP1 cell noCPT: 23µM*; HT1080 IDH1KD tx: inconclusive

What do the screens show for `Cc1ccccc1CN1CCc2nc(Nc3ccc4c(c3)OCCO4)ncc2C1`?
DT40 TDP1 CPT: 23µM*; TDP1 cell noCPT: 21µM*

How did O=C(/C=C/c1cccc([N+](=O)[O-])c1)c1ccc([N+](=O)[O-])o1 do in these assays?
IL1B secr inh: -52*; DT40 TDP1 CPT: 0.16µM*; HT1080-NT tox: 5.8µM*; TDP1 cell noCPT: 0.16µM*; HT1080 IDH1KD tx: 5.8µM*

How did Cc1ccc(SCC(=O)NCC2COc3ccccc3O2)cc1 (stereo not given) do in these assays?
IL1B secr inh: 0; DT40 TDP1 CPT: -16%; HT1080-NT tox: 13%; TDP1 cell noCPT: -52%; HT1080 IDH1KD tx: -3%

Results for Cc1ccc2nc(NCc3ccccc3)c(C#N)cc2c1 ?
IL1B secr inh: 30; DT40 TDP1 CPT: 2%; HT1080-NT tox: 14%; TDP1 cell noCPT: 0%; HT1080 IDH1KD tx: 13%

What do the screens show for `COCCCn1c(SCC(=O)n2c(C)c(C)c3ccccc32)nnc1-c1ccoc1C`?
IL1B secr inh: 43; DT40 TDP1 CPT: inconclusive; HT1080-NT tox: -6%; TDP1 cell noCPT: inconclusive; HT1080 IDH1KD tx: -2%

What do the screens show for `C[C@H]1CN([C@@H](C)CO)C(=O)c2cc(NS(=O)(=O)c3ccc(Cl)cc3)ccc2O[C@@H]1CN(C)CC1CCCCC1`?
IL1B secr inh: -56*; DT40 TDP1 CPT: inconclusive; HT1080-NT tox: -8%; TDP1 cell noCPT: inconclusive; HT1080 IDH1KD tx: -12%

What do the screens show for `CC1=C(C)CS(=O)N(c2ccc(S(N)(=O)=O)cc2)C1` (stereo not given)?
IL1B secr inh: -93*; DT40 TDP1 CPT: 13µM*; HT1080-NT tox: -24%; TDP1 cell noCPT: 23µM*; HT1080 IDH1KD tx: -6%

How did Cc1ccccc1Cn1nnc2c(=O)[nH]c(C3CCCN(C(=O)c4ccc(F)cc4)C3)nc21 (stereo not given) do in these assays?
DT40 TDP1 CPT: -1%; TDP1 cell noCPT: 5%

What do the screens show for `CCc1ccc(C(O)(CC)C(CN2CCOCC2)c2ccccc2)cc1` (stereo not given)?
IL1B secr inh: -20; DT40 TDP1 CPT: inconclusive; HT1080-NT tox: inconclusive; TDP1 cell noCPT: inconclusive; HT1080 IDH1KD tx: -15%

Results for O=C(Nc1ccccc1)c1oc2ccccc2c1NC(=O)C1CC1 ?
IL1B secr inh: -1; DT40 TDP1 CPT: inconclusive; HT1080-NT tox: 8%; TDP1 cell noCPT: inconclusive; HT1080 IDH1KD tx: 1%

How did Cc1noc(C)c1NC(=O)N(C)C[C@H]1Oc2ccc(NC(=O)C3CCCCC3)cc2C(=O)N([C@H](C)CO)C[C@@H]1C do in these assays?
IL1B secr inh: 1; DT40 TDP1 CPT: 19%; HT1080-NT tox: 13%; TDP1 cell noCPT: 5%; HT1080 IDH1KD tx: 10%

How did O=C(Nc1cccc(Cl)c1)Nc1csc([N+](=O)[O-])c1 do in these assays?
DT40 TDP1 CPT: 2.9µM*; HT1080-NT tox: 21µM*; TDP1 cell noCPT: 2.3µM*; HT1080 IDH1KD tx: 7.3µM*

How did Cc1ccccc1NC(=O)c1sc2nc(-c3cc4ccccc4oc3=O)[nH]c(=O)c2c1C do in these assays?
DT40 TDP1 CPT: 8.2µM*; TDP1 cell noCPT: inconclusive

Results for CCOc1ccccc1NC(=O)C1CCN(C(=O)C2CC(=O)N(c3ccc(C)cc3)C2)CC1 (stereo not given) ?
IL1B secr inh: -20; DT40 TDP1 CPT: 10%; HT1080-NT tox: 2%; TDP1 cell noCPT: -9%; HT1080 IDH1KD tx: 4%

How did COc1ccccc1NC(=O)CSc1nc2ccccc2c(=O)n1C do in these assays?
IL1B secr inh: 17; DT40 TDP1 CPT: 15µM*; HT1080-NT tox: -4%; TDP1 cell noCPT: 9.2µM*; HT1080 IDH1KD tx: -23%

Results for O=C(CCC(=O)NNc1nc2ccccc2c2nc(-c3ccccc3)nn12)NCCCN1CCOCC1 ?
IL1B secr inh: -14; DT40 TDP1 CPT: -6%; HT1080-NT tox: -4%; TDP1 cell noCPT: -19%; HT1080 IDH1KD tx: 0%

Results for O=C(Nc1ccc2nc(SCc3ccccc3)sc2c1)c1ccccc1F ?
DT40 TDP1 CPT: 16µM*; TDP1 cell noCPT: 13µM*

What do the screens show for `Cc1ccc(C)c(CN2C(=O)c3ccccc3S(=O)(=O)c3ccc(C(=O)N4CCN(Cc5ccccc5)CC4)cc32)c1`?
DT40 TDP1 CPT: 6.5µM*; TDP1 cell noCPT: 6.5µM*

What do the screens show for `Clc1ccc(C2CSc3c4ncnc-4ncn32)cc1` (stereo not given)?
IL1B secr inh: 6; DT40 TDP1 CPT: inconclusive; HT1080-NT tox: 7%; TDP1 cell noCPT: -15%; HT1080 IDH1KD tx: 6%
